Experimental data: PubChem BioAssay (Tox21)
Records with an inconclusive call do not appear. The source made the active and inactive calls. Unless noted, the call rests on the fitted dose curve; in most records, active means well fitted curve in the direction sought with a large enough effect in the repeat runs; inconclusive means weak or mixed curves; inactive means no such curve, though single readings can be large; an effect the other way counts as inactive or inconclusive.

How the values were obtained:
[1] = qHTS assay for small molecule agonists of the p53 signaling pathway (AID 651631; calls by dose curve; further: nearly all actives have a fitted effect of over 15% in size)
Method in brief: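 HCT-116 cells carrying a stable p53 response element–beta-lactamase reporter were plated, rested 5 h at 37 °C, then exposed to compound in DMSO for 16 h at 37 °C; reporter activity was read as FRET substrate fluorescence after 2 h at room temperature.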

[2] = qHTS assay for small molecules that induce genotoxicity in human embryonic kidney cells expressing luciferase-tagged ATAD5 (AID 651632); further: nearly all actives have a fitted effect of over 15% in size
Method in brief: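 HEK293T cells carrying a luciferase reporter tagged to ATAD5 were exposed to compound or DMSO vehicle for 16 hr at 37C, 5% CO2. Amplite was added, and after 30 min at room temperature luciferase activity was read as a marker of ATAD5 induction.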

[3] = qHTS assay for small molecule agonists of the p53 signaling pathway - cell viability (AID 651633; calls by dose curve; further: series mostly up to about 83 µM; nearly all actives have a fitted effect of over 30% in size)
Method in brief: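 p53RE-bla cells, seeded at 4,000 per well and rested 5 h at 37 C/5% CO2, received compounds in DMSO for 16 h at 37 C. CellTiter-Glo was then added, and luminescence was read after 30 min at room temperature to gauge cytotoxicity.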

[4] = qHTS assay for small molecules that induce genotoxicity in human embryonic kidney cells expressing luciferase-tagged ATAD5 - cell viability (AID 651634; calls by dose curve; further: nearly all actives have a fitted effect of over 25% in size)
Method in brief: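 HEK293T cells expressing luciferase-tagged ATAD5 were exposed to compound or DMSO for 15.5 hr at 37C, 5% CO2. Viability was then read as live-cell protease activity by CellTiter-Fluor fluorescence after 30 min at 37C.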

[5] = qHTS assay for small molecule disruptors of the mitochondrial membrane potential (AID 720635); further: potency means the concentration at half of the fitted maximal effect
Method in brief: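 HepG2 cells (2,000/well) attached overnight at 37C, then took compound for 1 hr at 37C, 5% CO2. Mito-MPS dye was added for 30 min; fluorescence was read at 490/535 nm (monomers) and 540/590 nm (aggregates).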

[6] = qHTS assay to test for compound auto fluorescence at 590 nm (red) in HepG2 cells (AID 720674)
Method in brief: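 Compound auto-fluorescence is scored relative to Rose Bengal sodium, measured at 540/590 nm in live HepG2 cultures after 1 hr compound contact (37 C, 5% CO2).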

[7] = qHTS assay to test for compound auto fluorescence at 535 nm (green) in HepG2 cells (AID 720675)
[8] = qHTS assay to test for compound auto fluorescence at 460 nm (blue) in HEK293 cells (AID 720678)
Method in brief: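 HEK293, 2,000 cells/well, 10% dialyzed FBS; attach 4-5 hr 37C; pin compound or DMSO; o/n 37C/5% CO2; fluorescence 405/460 nm; triamterene-equivalent units.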

[9] = qHTS assay to test for compound auto fluorescence at 590 nm (red) in HEK293 cells (AID 720679)
Method in brief: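 Intensity at 540nm excitation and 590nm emission is reported as Rose Bengal sodium-equivalent autofluorescence. Measurements followed overnight exposure (37C, 5% CO2) of HEK293 cells, 2,000 per well, to 23 nL compound.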

[10] = qHTS assay to test for compound auto fluorescence at 535 nm (green) in HEK293 cells (AID 720680)
[11] = qHTS assay to test for compound auto fluorescence at 460 nm (blue) in HEK293 cell free culture (AID 720681)
Method in brief: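 Test compounds were pinned into cell-free culture medium (DMEM with 10% FBS) and fluorescence was read directly at Ex/Em 405/460 nm. Signals were expressed as fluorescence equivalents of triamterene, with DMSO vehicle as control.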

[12] = qHTS assay to test for compound auto fluorescence at 535 nm (green) in HEK293 cell free culture (AID 720682)
Method in brief: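 Read-out: 485/535 nm fluorescence intensity, calibrated against fluorescein. Medium only (DMEM + 10% FBS, no cells); test compound or DMSO vehicle added by pintool before plate reading.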

[13] = qHTS assay to test for compound auto fluorescence at 590 nm (red) in HEK293 cell free culture (AID 720683)
Method in brief: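 Tox21 10K library compounds were pinned into cell-free DMEM with 10% FBS and fluorescence was read at excitation 540 nm. Activity is expressed as Rose Bengal sodium equivalency.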

[14] = qHTS assay to test for compound auto fluorescence at 590 nm (red) in HepG2 cell free culture (AID 720684)
Method in brief: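 Measured in medium alone (MEM containing 10% FBS) following pintool addition of compound; emission at 590 nm with 540 nm excitation, referenced to Rose Bengal sodium.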

[15] = qHTS assay to test for compound auto fluorescence at 460 nm (blue) in HepG2 cell free culture (AID 720685)
Method in brief: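 Compound (23 nL) or DMSO pinned into cell-free MEM with 10% FBS; blue fluorescence read at 405/460 nm excitation/emission, expressed as auto-fluorescence equivalency to triamterene.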

[16] = qHTS assay to test for compound auto fluorescence at 535 nm (green) in HepG2 cell free culture (AID 720686)
[17] = qHTS assay to test for compound auto fluorescence at 460 nm (blue) in HepG2 cells (AID 720687)
Method in brief: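 Cells (2,000/well in MEM with 10% FBS) attached overnight at 37 C, then were exposed to compound or DMSO for 1 hr at 37 C, 5% CO2. Fluorescence read at Ex/Em 405/460 nm, expressed as triamterene-equivalent signal.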

[18] = molecular target: Glucocorticoid receptor (Homo sapiens) (UniProt P04150); assay: qHTS assay to identify small molecule agonists of the glucocorticoid receptor (GR) signaling pathway (AID 720691; active means well fitted activation curve with a large enough effect in the signal ratio in the repeat runs, not every such curve was filed as active; the % refers to the signal ratio)
Method in brief: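 GR-bla HeLa cells (beta-lactamase reporter under glucocorticoid response element) were plated 4 h at 37 C/5% CO2, given compounds in DMSO, and incubated 18 h at 37 C. LiveBLAzer B/G FRET substrate was added for 2 h at room temperature, then fluorescence intensity read.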

[19] = molecular target: Glucocorticoid receptor (Homo sapiens) (UniProt P04150); assay: qHTS assay to identify small molecule antagonists of the glucocorticoid receptor (GR) signaling pathway (AID 720692; active means well fitted inhibition curve with a large enough effect in the signal ratio in the repeat runs, not every such curve was filed as active; the % refers to the signal ratio)
Method in brief: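 GR-bla HeLa cells (beta-lactamase reporter under glucocorticoid response element) were pre-plated 4 h at 37 C, treated with compounds plus 5 nM dexamethasone (final) for 18 h, then read by LiveBLAzer B/G FRET fluorescence after 2 h.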

[20] = qHTS assay for small molecule disruptors of the mitochondrial membrane potential - cell viability (AID 720634; calls by dose curve;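 further: human HepG2 liver cancer cells; series mostly up to about 83 µM; nearly all actives have a fitted effect of over 20% in size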)
Method in brief: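 HepG2 cells seeded overnight at 37 C, then exposed to compound or DMSO for 1 hr at 37 C, 5% CO2. m-MPI dye added, then CellTiter-Glo for 30 min at room temperature; viability read as ATP luminescence.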

Measured: Potency

Sequence of Glucocorticoid receptor (Homo sapiens) (P04150 whole entry, looked up): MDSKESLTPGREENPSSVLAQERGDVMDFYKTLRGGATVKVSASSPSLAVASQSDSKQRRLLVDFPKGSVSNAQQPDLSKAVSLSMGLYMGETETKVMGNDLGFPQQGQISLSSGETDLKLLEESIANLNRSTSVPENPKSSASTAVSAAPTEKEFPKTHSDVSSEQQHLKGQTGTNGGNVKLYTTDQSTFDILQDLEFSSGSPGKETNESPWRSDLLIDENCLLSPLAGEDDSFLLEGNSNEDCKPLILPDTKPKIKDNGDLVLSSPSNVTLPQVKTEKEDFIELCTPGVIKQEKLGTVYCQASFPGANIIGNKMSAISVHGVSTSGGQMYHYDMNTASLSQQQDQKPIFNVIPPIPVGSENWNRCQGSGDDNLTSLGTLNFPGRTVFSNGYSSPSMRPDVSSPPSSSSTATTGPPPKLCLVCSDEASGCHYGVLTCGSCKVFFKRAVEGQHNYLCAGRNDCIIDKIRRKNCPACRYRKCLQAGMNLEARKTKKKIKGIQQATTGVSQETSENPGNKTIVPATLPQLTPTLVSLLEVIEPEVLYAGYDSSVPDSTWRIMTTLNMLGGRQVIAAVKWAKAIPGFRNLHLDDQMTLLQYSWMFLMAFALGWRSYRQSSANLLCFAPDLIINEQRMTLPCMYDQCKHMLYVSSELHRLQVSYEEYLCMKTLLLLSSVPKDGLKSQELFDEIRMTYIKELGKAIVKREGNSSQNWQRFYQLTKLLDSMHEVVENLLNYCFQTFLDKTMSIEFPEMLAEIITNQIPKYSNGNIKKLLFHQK

CC(C)CC(=O)CC(C)CC(C)C (configuration not stated)
inactive: [1] | [2] | [3] | [4] | [5] | [6] | [7] | [8] | [9] | [10] | [11] | [12] | [13] | [14] | [15] | [16] | [17] | [18] | [19]

O=C1CCCC1
inactive: [1] | [2] | [3] | [4] | [20] | [5] | [6] | [7] | [8] | [9] | [11] | [12] | [13] | [14] | [15] | [16] | [17] | [18] | [19]

CCNc1cccc(C)c1
inactive: [1] | [2] | [3] | [4] | [5] | [6] | [8] | [9] | [10] | [11] | [12] | [13] | [14] | [15] | [16] | [17]

OCc1cccc(Oc2ccccc2)c1
inactive: [1] | [2] | [3] | [4] | [20] | [6] | [7] | [8] | [9] | [10] | [11] | [12] | [13] | [14] | [15] | [16] | [17]
active: [5] 54.5 µM

Cc1ccc([N+](=O)[O-])cc1S(=O)(=O)O
inactive: [1] | [2] | [3] | [4] | [20] | [5] | [6] | [8] | [9] | [10] | [11] | [12] | [13] | [14] | [15] | [16] | [17] | [18] | [19]

O=C(O)CCCCCCCCC(=O)O
inactive: [2] | [3] | [4] | [20] | [5] | [6] | [7] | [8] | [9] | [10] | [11] | [12] | [13] | [14] | [15] | [16] | [17]

Clc1ccccn1
inactive: [2] | [3] | [4] | [20] | [5] | [6] | [8] | [9] | [10] | [11] | [12] | [13] | [14] | [15] | [16] | [17]

C=C(C)CNCC
inactive: [1] | [2] | [3] | [4] | [6] | [8] | [9] | [11] | [12] | [13] | [14] | [15] | [16] | [17] | [18] | [19]

O=C(O)Cn1c(=O)n(Cc2ccc(Br)cc2F)c(=O)c2ccc(Cl)cc21
inactive: [1] | [2] | [3] | [20] | [6] | [8] | [9] | [10] | [11] | [12] | [13] | [14] | [15] | [16] | [17] | [18]

CC(C)CCCCCCCOC(=O)CCCCC(=O)OCCCCCCCC(C)C
inactive: [2] | [3] | [4] | [20] | [6] | [7] | [8] | [9] | [10] | [11] | [12] | [13] | [14] | [15] | [16] | [17] | [18] | [19]

CN1C(=O)CC[C@H]1c1cccnc1
inactive: [2] | [3] | [4] | [20] | [5] | [6] | [7] | [8] | [9] | [10] | [11] | [12] | [13] | [14] | [15] | [16] | [17]

C=C(C)C(=O)OCC(C)C
inactive: [2] | [3] | [4] | [20] | [5] | [6] | [7] | [8] | [9] | [11] | [12] | [13] | [14] | [15] | [16] | [17]

O=c1[nH]cnc2[nH]ncc12
inactive: [2] | [3] | [4] | [20] | [5] | [6] | [7] | [8] | [9] | [10] | [11] | [12] | [13] | [14] | [15] | [16] | [17] | [18] | [19]

CCCCCCCC=O
inactive: [2] | [3] | [4] | [20] | [6] | [7] | [8] | [9] | [11] | [12] | [13] | [14] | [15] | [16] | [17]

C=Cc1ccc(C)cc1
inactive: [2] | [3] | [4] | [20] | [5] | [6] | [8] | [9] | [11] | [12] | [13] | [14] | [15] | [16] | [17] | [18] | [19]

CCO[Si](CCCN)(OCC)OCC
inactive: [2] | [3] | [4] | [20] | [5] | [6] | [8] | [9] | [10] | [11] | [12] | [13] | [14] | [15] | [16] | [17] | [18] | [19]

NCCCCCCN
inactive: [2] | [3] | [4] | [20] | [5] | [6] | [8] | [9] | [10] | [11] | [12] | [13] | [14] | [15] | [16] | [17]
